Our source for the outcome values is PubChem BioAssay (NCATS).

Calls of active or inactive are those of the source. Calls follow the shape of the dose curve; as a rule, active = well fitted activation curve with a large enough effect; inconclusive = small, poorly fitted or top-dose-only effect; inactive = flat fitted curve, though single readings scatter.

The assay can be described thus: Confirmation and Secondary Assay for Modulators of Hemoglobin Beta Chain Splicing at IVS2 654 locus (AID 910).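 Also: HeLa cells stably carrying EGFP split by mutant beta-globin IVS2-654 intron.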 The settings on record: HeLa EGFP-654 splicing reporter, GFP fluorescence, 48 h; series mostly up to 46.1 µM. An excerpt:
NIH Chemical Genomics Center [NCGC] NIH Molecular Libraries Screening Centers Network [MLSCN] MLSCN Grant: 1 X01 MH080684-01 PI Name: Dr. Ryszard Kole NCGC Assay Overview: Modulation of Alternative Splicing as Therapy Abnormal splicing is associated with a number of diseases, including cancer and genetic diseases such as cystic fibrosis, muscular dystrophy and beta-thalassemia. Alteration of disease associated splicing patterns provides a promising target for treatment. […] Mutations in the second intron of the b-globin gene at positions 654 or 705 are clinically relevant and cause mis-splicing which results in an out of frame gene product. […] EGFP-654 HeLa Cells as screen system. HeLa cell lines were stably transfected with a construct in which the EGFP (enhanced green fluorescent protein) cDNA was interrupted by the second intron of the beta-globin gene (IVS2-654). The ISV2 intron contains mutations which cause mis-splicing of EGFP and premature termination of EGFP which results in a nonfluorescent protein product. […] Expression of the transgene was driven by the CMV promoter. We concluded that a low molecular weight compound, which restored correct splicing of intron 2 would also generate functional EGFP protein, resulting in a fluorescent signal. Thus, the HeLa cells that express the EGFP-654 construct can be used for high throughput screening of a chemical library.
NCGC Assay Protocol Summary: Confirmatory Screening. Freshly thawed HeLa EGFP-654 cells were seeded in 5 ul of optimem media (Invitrogen) containing 2 % fetal calf serum (Hyclone) and 1x penicillin/streptomycin (Invitrogen) at a concentration of 500 cells per well in 1536-well plates. Cells were incubated overnight at 37C in 5% CO2. The next day, cells were treated with DMSO, 500 nM antisense ISV2 654 PNA control oligo, or library compound and allowed to grow at 37C in 5% CO2 for 2 days. The PNA oligo blocked the mutation site in the intron and allowed proper (wild type) splicing to occur, resulting in full length EGFP expression and also allowed for optimization of the assay parameters. Plates were read in the Acumen Explorer (TTP Labtech) using 488 nm laser excitation and 500-520 nm emission PMT filter in a 1 x 8 uM capture mode. Fluorescnet objects ranging in size from 5 to 250 uM were measured and the total peak GFP intensity for each well was used for data analysis. Keywords: Thalassemia, beta-thalassemia, beta-globin, EGFP, ISV2 654, ISV2 705, SSO, PNA, antisense, splicing, MLSMR, MLSCN, NIH Roadmap, qHTS, NCGC
In the case of `CCCCCCCCCCCCCCCCCCOCC(O)CO` (stereo not given), the molecule was called inactive.

`CCN(CC)C(C)CN1c2ccccc2Sc2ccccc21` (stereo not given): the molecule was called inactive.

For `Cc1cc(N)c2ccccc2[n+]1CCCCCCCCCC[n+]1c(C)cc(N)c2ccccc21`, the call was inactive.

In the case of `Oc1cccc(O)c1`, the molecule was classed as inactive.

Take `CN(C)CCC=C1c2ccccc2CCc2ccccc21`: the result was inactive.

Consider `Cc1c(Cl)cccc1Nc1ccccc1C(=O)O`, for which the result was inactive.

Take `O=c1cc[nH]c(=S)[nH]1`: the result was inactive.

With `NC(=O)N/N=C/c1ccc([N+](=O)[O-])o1`, the molecule was classed as inactive.

In the case of `CNCC(O)c1ccc(O)c(O)c1` (stereo not given), the molecule was called inactive.

In the case of `CCN(CC)CCOC(=O)C1(C2CCCCC2)CCCCC1`, the result was inactive.

Consider `O=C(O)c1ccccc1O`, for which the molecule was called inactive.

Consider `OCC(O)CN1CCN(c2ccccc2)CC1` (stereo not given), for which the call was inactive.

With `CC1(C)OC(=O)NC1=O`, the molecule was called inactive.

Turning to `CC(C)(C(=O)O)c1ccc(C(O)CCCN2CCC(C(O)(c3ccccc3)c3ccccc3)CC2)cc1` (stereo not given), the molecule was classed as inactive.

As for `O=C(Oc1ccccc1C(=O)O)c1ccccc1O`, the outcome was inactive.

With `Cc1ccc(C(C)C)cc2c(C)ccc1-2`, the molecule was called inactive.

Take `CN(C)CC[C@@H](c1ccc(Cl)cc1)c1ccccn1`: the molecule was classed as inactive.

Turning to `CSc1ccc2c(c1)C(N1CCN(C)CC1)Cc1ccccc1S2` (stereo not given), the call was inactive.

For the molecule `NS(=O)(=O)c1cc2c(cc1Cl)NC(CSCc1ccccc1)=NS2(=O)=O`, the call was inactive.

With `Nc1ccc(S(=O)(=O)NC(=O)c2ccccc2)cc1`, the molecule was classed as inactive.

As to `C=Cc1c(C)c2cc3[nH]c(cc4nc(cc5nc(cc1[nH]2)C(C)=C5CCC(=O)O)C(CCC(=O)O)=C4C)c(C)c3C=C`, the molecule was called inactive.

On to `CN1CCOC(c2ccccc2)c2ccccc2C1` (stereo not given), for which the molecule was classed as inactive.

For `CN(C)CCCN1c2ccccc2Sc2ccc(Cl)cc21`, the call was inactive.

For `CCn1cc(C(=O)O)c(=O)c2cnc(N3CCNCC3)nc21`, the molecule was called inactive.

Turning to `CC12CCC(CC1)C(C)(C)O2`, the outcome was inactive.

As to `O=C1c2c(O)cccc2Cc2cccc(O)c21`, the call was inactive.

On to `CCCCN(CCCC)CCCOC(=O)c1ccc(N)cc1`, for which the outcome was inactive.

In the case of `CSc1ccc2c(c1)N(CCC1CCCCN1C)c1ccccc1S2` (stereo not given), the outcome was inactive.

Consider `COC(=O)C1=C(C)NC(C)=C(C(=O)OC)C1c1ccccc1[N+](=O)[O-]`, for which the molecule was called inactive.

Turning to `NS(=O)(=O)c1cc2c(cc1C(F)(F)F)NC(Cc1ccccc1)NS2(=O)=O` (stereo not given), the molecule was called inactive.

As for `CN(C)CCOC(C)(c1ccccc1)c1ccccn1` (stereo not given), the molecule was called inactive.

Turning to `CCN(CC)CCNC(=O)c1cc(Cl)c(N)cc1OC`, the outcome was inactive.

On to `OCCN1CCN(CCCN2c3ccccc3Sc3ccc(Cl)cc32)CC1`, for which the result was inactive.

In the case of `Nc1ccc(S(=O)(=O)Nc2ccc(Cl)nn2)cc1`, the molecule was called inactive.

Take `O=C(CCCN1CCN(c2ccccn2)CC1)c1ccc(F)cc1`: the outcome was inactive.

On to `NCC(=O)CCC(=O)O`, for which the molecule was classed as inactive.

As to `CNCCC(Oc1ccc(C(F)(F)F)cc1)c1ccccc1` (stereo not given), the molecule was called inactive.

On to `CN(C)CCN(Cc1ccccc1)c1ccccn1`, for which the call was inactive.

On to `Cc1cc(CC(=O)O)n(C)c1C(=O)c1ccc(Cl)cc1`, for which the result was inactive.

As for `Nc1ccc(S(=O)(=O)Nc2nccs2)cc1`, the molecule was called inactive.
